Measurements from PubChem BioAssay (Tox21).
Where “and” joins values, the source holds several entries; their conditions need not be identical. Equal values may be shown once. Inconclusive results are not listed. Entries that show only a call come without a potency. Where a structure was tested more than once in an assay, its records may differ in their call. Calls of active or inactive are those of the source. Unless noted, calls follow the shape of the dose curve; as a rule, active = well fitted curve in the direction sought with a large enough effect in the repeat runs; inconclusive = weak or mixed curves; inactive = no such curve, though single readings can be large; an effect the other way counts as inactive or inconclusive.

Tests used:
[1] = target: Aryl hydrocarbon receptor (Homo sapiens) (UniProt P35869); experiment: qHTS assay to identify small molecule that activate the aryl hydrocarbon receptor (AhR) signaling pathway (AID 743085); also: nearly all actives have a fitted effect of over 15% in size;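 as to activation: HG2L7.5c1 human HepG2 liver cells with stably integrated DRE-driven firefly reporter; series mostly up to about 70 µM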
Sequence of Aryl hydrocarbon receptor (Homo sapiens) (P35869 whole entry, looked up): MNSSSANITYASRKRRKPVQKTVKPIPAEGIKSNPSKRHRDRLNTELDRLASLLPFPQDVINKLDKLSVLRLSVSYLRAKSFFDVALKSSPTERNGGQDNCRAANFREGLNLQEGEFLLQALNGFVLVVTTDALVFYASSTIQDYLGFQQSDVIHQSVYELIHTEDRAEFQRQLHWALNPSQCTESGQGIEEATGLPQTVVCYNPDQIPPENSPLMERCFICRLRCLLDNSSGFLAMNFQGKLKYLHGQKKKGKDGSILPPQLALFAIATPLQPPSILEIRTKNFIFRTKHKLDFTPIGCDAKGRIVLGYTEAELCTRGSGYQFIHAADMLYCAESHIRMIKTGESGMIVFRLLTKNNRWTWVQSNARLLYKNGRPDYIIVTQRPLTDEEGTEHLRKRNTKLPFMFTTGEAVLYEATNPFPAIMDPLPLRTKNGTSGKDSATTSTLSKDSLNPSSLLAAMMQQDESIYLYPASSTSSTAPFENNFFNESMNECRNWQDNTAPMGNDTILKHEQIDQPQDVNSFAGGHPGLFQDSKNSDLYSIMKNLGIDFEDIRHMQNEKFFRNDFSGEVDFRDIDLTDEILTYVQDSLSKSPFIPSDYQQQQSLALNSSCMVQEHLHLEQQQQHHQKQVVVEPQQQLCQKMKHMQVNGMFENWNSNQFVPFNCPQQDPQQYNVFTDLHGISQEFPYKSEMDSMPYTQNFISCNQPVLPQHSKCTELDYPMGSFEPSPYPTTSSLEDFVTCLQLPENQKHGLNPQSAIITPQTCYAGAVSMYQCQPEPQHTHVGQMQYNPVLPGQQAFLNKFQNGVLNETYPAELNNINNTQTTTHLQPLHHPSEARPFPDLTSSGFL
Procedure, shortened: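 Luminescence (ONE-Glo) from a dioxin-responsive-element luciferase reporter in HG2L7.5c1 HepG2 cells after 24 hr compound exposure at 37C; viability measured by CellTiter-Fluor fluorescence beforehand.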

[2] = qHTS assay to identify small molecule that activate the aryl hydrocarbon receptor (AhR) signaling pathway - cell viability counter screen (AID 743086); also: nearly all actives have a fitted effect of over 45% in size
Procedure, shortened: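 Cytotoxicity counter screen: CellTiter-Fluor signal (30 min, 37 C) in 4000 HepG2 cells/well carrying the DRE-luciferase reporter, following 24 h compound exposure at 37 C.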

[3] = target: Peroxisome proliferator-activated receptor gamma (Homo sapiens) (UniProt P37231); experiment: qHTS assay to identify small molecule agonists of the peroxisome proliferator-activated receptor gamma (PPARg) signaling pathway (AID 743094; active = well fitted activation curve with a large enough effect in the signal ratio in the repeat runs, not every such curve was filed as active; the % refers to the signal ratio)
Sequence of Peroxisome proliferator-activated receptor gamma (Homo sapiens) (P37231 whole entry, looked up): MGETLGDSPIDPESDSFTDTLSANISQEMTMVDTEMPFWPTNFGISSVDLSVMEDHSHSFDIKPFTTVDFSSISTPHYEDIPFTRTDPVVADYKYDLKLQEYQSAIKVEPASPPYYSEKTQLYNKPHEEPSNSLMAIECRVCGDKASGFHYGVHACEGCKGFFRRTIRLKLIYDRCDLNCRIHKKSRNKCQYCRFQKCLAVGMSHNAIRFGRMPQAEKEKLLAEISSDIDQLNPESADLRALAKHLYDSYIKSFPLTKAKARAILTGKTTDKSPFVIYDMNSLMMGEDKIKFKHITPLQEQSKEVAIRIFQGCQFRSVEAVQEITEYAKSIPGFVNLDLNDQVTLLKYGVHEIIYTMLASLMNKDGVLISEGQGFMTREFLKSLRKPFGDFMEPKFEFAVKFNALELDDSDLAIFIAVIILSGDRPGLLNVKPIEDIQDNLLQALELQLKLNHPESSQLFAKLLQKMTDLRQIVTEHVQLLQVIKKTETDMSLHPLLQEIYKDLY
Procedure, shortened: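 GeneBLAzer PPARg UAS-bla HEK293H cells were plated, rested 5 h, then exposed to compounds for 17 h at 37C. Beta-lactamase activity was read by LiveBLAzer B/G FRET substrate fluorescence after 1 h at room temperature.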

[4] = qHTS assay to identify small molecule antagonists of the peroxisome proliferator-activated receptor gamma (PPARg) signaling pathway - cell viability counter screen (AID 743194); conditions: Potency: co-treated with 50 nM rosiglitazone unless noted; also: nearly all actives have a fitted effect of over 55% in size
Procedure, shortened: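 Viability was measured as CellTiter-Glo luminescence in GeneBLAzer PPARg UAS-bla HEK293H cells. These cells had been exposed 17 h at 37 C to compounds together with rosiglitazone at 50 nM final, with the beta-lactamase readout taken in the same wells.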

[5] = qHTS assay for small molecule agonists of the antioxidant response element (ARE) signaling pathway - cell viability counter screen (AID 743203; calls by dose curve; also: nearly all actives have a fitted effect of over 55% in size)
Procedure, shortened: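 ARE-bla HepG2 cells were plated, rested 5 h at 37C/5% CO2, then exposed to compounds in DMSO for 16 h. Viability was read as CellTiter-Glo luminescence after 30 min at room temperature, in the same wells as the ARE screen.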

[6] = qHTS assay for small molecule activators of the heat shock response signaling pathway - cell viability counter screen (AID 743209); also: nearly all actives have a fitted effect of over 50% in size
Procedure, shortened: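 HSE-bla HeLa cells plated overnight, then exposed to Tox21 compounds (23 nL in DMSO) for 5 h at 37 C. After the bla reporter read, CellTiter-Glo was added in the same wells and luminescence read after 30 min at room temperature.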

[7] = qHTS assay to identify small molecule agonists of the peroxisome proliferator-activated receptor delta (PPARd) signaling pathway - cell viability counter screen (AID 743211); also: nearly all actives have a fitted effect of over 55% in size
Procedure, shortened: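 Viability was measured as CellTiter-Glo luminescence (30 min, room temperature) in the same wells as the beta-lactamase readout. GeneBLAzer PPARd UAS-bla HEK293H cells received compound after 5 h plating and were incubated 17 h at 37 C.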

[8] = qHTS assay for small molecule activators of the heat shock response signaling pathway (AID 743210; active = well fitted activation curve with a large enough effect in the signal ratio in the repeat runs, with a control signal flat, not every such curve was filed as active; the % refers to the signal ratio;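 as to activation: HeLa cells with beta-lactamase reporter driven by heat shock elements; series mostly up to about 63 µM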)
Procedure, shortened: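 HeLa HSE-bla cells, overnight plating; cpd in DMSO 5 h, 37 C; LiveBLAzer B/G FRET substrate 2.5 h RT; fluorescence intensity read.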

[9] = target: Peroxisome proliferator-activated receptor gamma (Homo sapiens) (UniProt P37231); experiment: qHTS assay to identify small molecule antagonists of the peroxisome proliferator-activated receptor gamma (PPARg) signaling pathway (AID 743191; calls by dose curve; also: nearly all actives have a fitted effect of over 30% in size)
Procedure, shortened: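 Beta-lactamase reporter under UAS control in HEK293H PPARg-bla cells; compound treatment 17 h at 37C. Read-out: fluorescence intensity after 1 h room-temperature incubation with LiveBLAzer B/G FRET substrate.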

[10] = qHTS assay for small molecule agonists of the antioxidant response element (ARE) signaling pathway (AID 743202; active = well fitted activation curve with a large enough effect in the signal ratio in the repeat runs, not every such curve was filed as active; the % refers to the signal ratio)
Procedure, shortened: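 Quantitative high-throughput format in HepG2 cells bearing an integrated ARE-beta-lactamase reporter. Compound exposure lasted 16 h at 37 C, and fluorescence was read 2 h after adding LiveBLAzer B/G substrate at room temperature.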
Potency is read from the fitted curve at half-maximal effect.

Row | SMILES | Potency [1] | Potency [2] | Potency [3] | Potency [4] | Potency [5] | Potency [6] | Potency [7] | Potency [8] | Potency [9] | Potency [10]
1 | CCCCN(CCCC)C(=S)[S-].CCCCN(CCCC)C(=S)[S-].[Zn+2] | inactive | inactive | inactive and 30.9 µM (active) | 5.49 µM (active) | 19.3 µM (active) | inactive | 6.16 µM (active) | – | – | –
2 | FC(F)(F)c1cccc(C2=CCN(CCc3ccc4ccccc4c3)CC2)c1 | inactive | inactive | inactive | inactive | inactive | inactive | – | inactive | – | –
3 | COc1ccc(OC)c(CC(C)N)c1 (configuration not stated) | inactive | inactive | inactive | inactive | inactive | inactive | inactive | inactive | inactive | inactive
4 | O=[N+]([O-])c1ccc(Oc2ccc(C(F)(F)F)cc2[N+](=O)[O-])cc1 | 30.6 µM (active) | inactive | inactive | inactive | inactive | inactive | inactive | inactive | – | –
5 | CC(C)(C)c1cc([N+](=O)[O-])cc(C(C)(C)C)c1O | inactive | inactive | inactive | 6.16 µM (active) | – | inactive | – | inactive | inactive | inactive
6 | CNC(C)Cc1ccc2c(c1)OCO2 (configuration not stated) | inactive | inactive | inactive | inactive | – | – | – | – | inactive | inactive
7 | Clc1ccc(C(Cl)(Cl)Cl)c(Cl)c1 | inactive | inactive | inactive | inactive | inactive | inactive | – | inactive | inactive | –
8 | CCN | inactive | inactive | inactive | inactive | – | inactive | – | – | inactive | inactive
9 | Clc1ccc(C(c2ccc(Cl)cc2)C(Cl)(Cl)Cl)cc1 | inactive | inactive | inactive | – | 48.9 µM (active) and inactive | 55.3 µM (active) and 54.9 µM (active) and inactive | – | inactive | inactive | –
10 | CC(=O)c1cc(C(C)(C)C)cc2c1CCC2(C)C | inactive | inactive | inactive | inactive | inactive | – | – | – | inactive | inactive
11 | CCN(CC)c1c([N+](=O)[O-])cc(C(F)(F)F)c(N)c1[N+](=O)[O-] | inactive | inactive | inactive | inactive | inactive | inactive | – | inactive | inactive | inactive
12 | COc1ccc(/C(=C/C(=O)N2CCOCC2)c2ccc(Cl)cc2)cc1OC | inactive | inactive | inactive | inactive | inactive | inactive | – | inactive | – | –
13 | NNC(=O)c1ccccc1 | 15.8 µM (active) | inactive | inactive | inactive | – | – | inactive | inactive | inactive | inactive
14 | CCCCCCCCCCCCCN1CC(C)OC(C)C1 (configuration not stated) | inactive | inactive | inactive | inactive | inactive | inactive | – | inactive | – | –
15 | c1ccc2c(c1)[nH]c1cnccc12 | 54.5 µM (active) | inactive | inactive | inactive | – | inactive | inactive | – | inactive | –
16 | ClC(Cl)=C(Cl)Cl | inactive | inactive | inactive | inactive | inactive | inactive | inactive | inactive | – | inactive
17 | Clc1ccc(-c2ccc(Cl)c(Cl)c2Cl)c(Cl)c1Cl | inactive | inactive | inactive | – | – | inactive | – | – | inactive | –
18 | CC(=O)Nc1ccc2c(c1)Cc1ccccc1-2 | 55.3 µM (active) | inactive | inactive | inactive | – | inactive | inactive | inactive | inactive | 27.7 µM (active)
19 | O=c1[nH]c2ccccc2n1C1CCN(CCCC(c2ccc(F)cc2)c2ccc(F)cc2)CC1 | inactive | inactive | inactive | 24.5 µM [setting not given] (active) | – | 24.5 µM (active) and 13.3 µM (active) | 24.5 µM (active) and 29.8 µM (active) | – | 34.7 µM (active) | –
20 | CC(C)(C)OO | inactive | inactive | inactive | inactive | inactive | inactive | inactive | – | inactive | –
21 | CC(C)CCCCCOC(=O)c1ccccc1C(=O)OCCCCCC(C)C | inactive | inactive | inactive | inactive | – | inactive | – | inactive | inactive | inactive
22 | CC(C)OS(C)(=O)=O | inactive | inactive | inactive | inactive | inactive | inactive | inactive | inactive | inactive | inactive
23 | CN(C)CCc1c[nH]c2cccc(O)c12 | inactive | inactive | inactive | inactive | inactive | inactive | – | – | inactive | –

Row | SMILES | Potency [1] | Potency [2] | Potency [3] | Potency [4] | Potency [5] | Potency [6] | Potency [7] | Potency [8] | Potency [9] | Potency [10]
24 | CN(C)CCc1c[nH]c2ccc(O)cc12 | inactive | inactive | inactive | inactive | inactive | inactive | – | 59.7 µM (active) | inactive | –
25 | N#CNC#N | inactive | inactive | inactive | inactive | inactive | inactive | inactive | inactive | inactive | inactive
26 | Clc1ccc(CSC(Cn2ccnc2)c2ccc(Cl)cc2Cl)cc1 (configuration not stated) | inactive | inactive | inactive | 29.8 µM (active) | 29.8 µM (active) | 29.8 µM (active) | 33.5 µM (active) | – | – | –
27 | CC(C)OC(=S)S | inactive | inactive | inactive | inactive | inactive | inactive | inactive | – | inactive | –
28 | CC(C)N1C(=O)N(c2ccccc2)CSC1=NC(C)(C)C | inactive | inactive | – | – | – | – | – | – | – | –
29 | BrCBr | inactive | inactive | inactive | inactive | inactive | inactive | inactive | inactive | – | inactive
30 | COc1cccc(C(=O)CCN[C@@H](C)[C@H](O)c2ccccc2)c1 | inactive | inactive | inactive | inactive | – | – | – | – | inactive | –
31 | COc1cc(N)c(Cl)cc1C(=O)NC1CN2CCC1CC2 (configuration not stated) | inactive | inactive | inactive | inactive | inactive | – | – | inactive | – | inactive
32 | BrC(Br)Br | inactive | inactive | inactive | inactive | inactive | inactive | inactive | inactive | – | inactive
33 | CC(=O)O[C@H]1CC[C@@]2(C)C(=CC[C@@H]3[C@@H]2CC[C@]2(C)C(=O)CC[C@@H]32)C1 | inactive | inactive | inactive | inactive | – | – | – | – | – | 48.6 µM (active)
34 | Fc1cccc(Cl)c1CCl | inactive | inactive | inactive | inactive | inactive | inactive | inactive | inactive | inactive | –
35 | N#CCCSCCC#N | inactive | inactive | inactive | inactive | inactive | inactive | inactive | inactive | inactive | inactive
36 | ClC1=C(Cl)C2(Cl)C3C(Cl)C=CC3C1(Cl)C2(Cl)Cl (configuration not stated) | inactive | inactive | inactive | 55.2 µM (active) and 24.5 µM (active) | – | – | – | – | – | –
37 | O=[N+]([O-])c1cc([N+](=O)[O-])c2ccccc2c1 | 16.3 µM (active) | inactive | – | – | – | – | – | – | – | –
38 | Cc1cc(C(F)(C(F)(F)F)C(F)(F)F)ccc1NC(=O)c1cccc(I)c1C(=O)NC(C)(C)CS(C)(=O)=O | inactive | inactive | inactive | inactive | inactive | inactive | – | – | inactive | –
39 | ClC(Cl)=C(c1ccc(Cl)cc1)c1ccc(Cl)cc1 | inactive | inactive | inactive | inactive | – | 50.2 µM (active) and 17.4 µM (active) | 24.5 µM (active) | – | – | –
40 | [Cl][Sb]([Cl])[Cl] | inactive | inactive | inactive | – | inactive | inactive | – | – | – | 5.45 µM (active)
41 | CC(Cc1ccc(C(C)(C)C)cc1)CN1C[C@@H](C)O[C@@H](C)C1 (some centres not stated) | inactive | inactive | inactive | 49 µM (active) | – | inactive | – | inactive | – | –
42 | CCCCCCCCCCCCBr | inactive | inactive | – | inactive | – | inactive | inactive | inactive | inactive | –
43 | CC(=O)C(Cl)(Cl)Cl | inactive | 23.5 µM (active) | inactive | – | 0.743 µM (active) | inactive | – | – | – | –
44 | CC(C)[C@H](C(=O)O[C@H](C#N)c1cccc(Oc2ccccc2)c1)c1ccc(Cl)cc1 | inactive | inactive | – | inactive | inactive | inactive | – | – | – | inactive
45 | Cc1cc(SCc2sc(-c3ccc(C(F)(F)F)c(F)c3)nc2C)ccc1OCC(=O)O | inactive | inactive | 2.45 µM (active) | 49 µM (active) | – | – | 38.9 µM (active) | – | – | –
46 | CCOC(=O)OC1=C(c2cc(C)ccc2C)C(=O)NC12CCC(OC)CC2 (configuration not stated) | inactive | inactive | inactive | – | inactive | inactive | inactive | inactive | – | inactive
